The source made the active and inactive calls.
Experiments:
[1] = optical density shifts of acrAB sulA E. coli – strain DRC41, OD650, 48 h, E. coli filamentation inducer project, primary screen (AID 1152); conditions: higher = more signal, called active from +8 up or from −8 down;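 further: E. coli MC1000 strain DRC41 lacking acrAB efflux pump and sulA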
[2] = probe aLefty1 binding on compound microarray – biochemical, small-molecule microarray, 635/667 nm fluorescence, primary screen (AID 1153); conditions: higher = more signal;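 further: score merges spot fluorescence with signal-to-noise ratio from the scanned slide images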
[3] = plasmodial surface anion channel blockers, osmotic lysis – cell-based, P. falciparum Indochina, OD700, 1 h, primary screen (AID 1154); conditions: P. falciparum Indochina infected RBC osmotic lysis, higher = more signal, called active from +8 up or from −8 down
[4] = plasmodial surface anion channel blockers, osmotic lysis – cell-based, P. falciparum Indochina, OD700, 2 h, primary screen (AID 1155);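 further: lysis reports solute entry through the parasite surface anion channel PSAC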; conditions: P. falciparum Indochina infected erythrocytes, higher = more signal, called active from +8 up or from −8 down
[5] = changes in parasitized red cell lysis, either direction – P. falciparum Indochina, OD700, 3 h, PSAC antagonist project, primary screen (AID 1156); conditions: P. falciparum-infected erythrocytes, osmotic lysis, higher = more signal, called active from +8 up or from −8 down
[6] = plasmodial surface anion channel blockers, osmotic lysis – cell-based, P. falciparum Indochina, OD700, 18 h, primary screen (AID 1157); conditions: P. falciparum Indochina infected erythrocytes, osmotic lysis OD700, 18 h; higher = more signal, called active from +8 up or from −8 down
[7] = S6 kinase pathway phospho-S6 level changes – cell-based, A549, cytoblot, luminescence, serum-stimulated, primary screen (AID 1158); conditions: 5 h, higher = more signal;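 further: serum-stimulated A549 lung adenocarcinoma cells; signal is phosphorylated S6 detected by cytoblot immunostaining with HRP secondary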
[8] = biological target: NADPH oxidase 2 (Homo sapiens) (UniProt P04839); assay: compounds shifting NOX2 Amplex Red fluorescence – cell-based, HEK293-NOX2, PMA-stimulated, NOX inhibitor project, primary screen (AID 1159); conditions: 45 min, higher = more signal, called active from +8 up or from −8 down; further: test concentration not given here
[9] = biological target: NADPH oxidase 4 (Homo sapiens) (UniProt Q9NPH5); assay: compounds shifting NOX4 Amplex Red fluorescence – cell-based, HEK293-NOX4, tetracycline-induced, NOX inhibitor project, primary screen (AID 1160); conditions: HEK293-NOX4, Amplex Red H2O2 fluorescence, 45 min; higher = more signal, called active from +8 up or from −8 down
[10] = biological target: NADPH oxidase 5 (Homo sapiens) (UniProt Q96PH1); assay: compounds shifting NOX5 Amplex Red fluorescence – cell-based, HEK293-NOX5, NOX inhibitor project, primary screen (AID 1161); conditions: HEK293-NOX5, ionomycin, 45 min, higher = more signal
[11] = compound effects on lung adenocarcinoma cell viability – A549, calcein-AM fluorescence, 48 h, basal, profiling panel (AID 1162); conditions: higher = more signal; further: test concentration not given here
[12] = compound effects on differentiated 3T3-L1 adipocyte viability – cell-based, 3T3-L1 adipocytes, calcein-AM fluorescence, 48 h, basal, profiling panel (AID 1163); conditions: 3T3-L1 adipocytes viability, higher = more signal; further: test concentration not given here
[13] = compound effects on hepatocellular carcinoma cell viability – HepG2, calcein-AM fluorescence, 48 h, basal, profiling panel (AID 1164); conditions: higher = more signal; further: test concentration not given here
[14] = compound effects on multiple myeloma cell viability – MM1S, calcein-AM fluorescence, 48 h, basal, profiling panel (AID 1165); conditions: higher = more signal; further: test concentration not given here
[15] = calcein-AM signal in unstimulated myeloma cells – cell-based, calcein-AM fluorescence, 48 h, PK04 Diversity Set, profiling panel (AID 1166); conditions: RPMI8226 myeloma viability, higher = more signal;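 further: cells grown under basal conditions without added stimulus; test concentration not given here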
[16] = JC-1 mitochondrial signal, unstimulated HepG2 cells – cell-based, JC-1 fluorescence, 24 h, 100 nL compound, profiling panel (AID 1167); conditions: HepG2 mitochondrial potential, higher = more signal; further: test concentration not given here
[17] = JC-1 mitochondrial signal, unstimulated adipocytes – cell-based, JC-1 fluorescence, 3T3-L1 adipocytes, 24 h, 100 nL compound, profiling panel (AID 1168); conditions: JC-1 mitochondrial fluorescence, higher = more signal, called active from +8 up or from −8 down; further: test concentration not given here
[18] = JC-1 mitochondrial signal, unstimulated myeloma cells – cell-based, JC-1 fluorescence, RPMI8226, 24 h, 100 nL compound, profiling panel (AID 1169); conditions: JC-1 mitochondrial potential fluorescence, higher = more signal; further: test concentration not given here
[19] = JC-1 mitochondrial signal, unstimulated MM1S myeloma – cell-based, JC-1 fluorescence, 24 h, 100 nL compound, profiling panel (AID 1170); conditions: MM1S mitochondrial potential, higher = more signal; further: test concentration not given here
[20] = resazurin metabolic signal in A549 cells – cell-based, resazurin fluorescence, 24 h, PK04 Diversity Set, profiling panel (AID 1171); conditions: A549 viability, higher = more signal, called active from +8 up or from −8 down; further: test concentration not given here

Chain of NADPH oxidase 5 (Homo sapiens) (Q96PH1 whole entry, looked up): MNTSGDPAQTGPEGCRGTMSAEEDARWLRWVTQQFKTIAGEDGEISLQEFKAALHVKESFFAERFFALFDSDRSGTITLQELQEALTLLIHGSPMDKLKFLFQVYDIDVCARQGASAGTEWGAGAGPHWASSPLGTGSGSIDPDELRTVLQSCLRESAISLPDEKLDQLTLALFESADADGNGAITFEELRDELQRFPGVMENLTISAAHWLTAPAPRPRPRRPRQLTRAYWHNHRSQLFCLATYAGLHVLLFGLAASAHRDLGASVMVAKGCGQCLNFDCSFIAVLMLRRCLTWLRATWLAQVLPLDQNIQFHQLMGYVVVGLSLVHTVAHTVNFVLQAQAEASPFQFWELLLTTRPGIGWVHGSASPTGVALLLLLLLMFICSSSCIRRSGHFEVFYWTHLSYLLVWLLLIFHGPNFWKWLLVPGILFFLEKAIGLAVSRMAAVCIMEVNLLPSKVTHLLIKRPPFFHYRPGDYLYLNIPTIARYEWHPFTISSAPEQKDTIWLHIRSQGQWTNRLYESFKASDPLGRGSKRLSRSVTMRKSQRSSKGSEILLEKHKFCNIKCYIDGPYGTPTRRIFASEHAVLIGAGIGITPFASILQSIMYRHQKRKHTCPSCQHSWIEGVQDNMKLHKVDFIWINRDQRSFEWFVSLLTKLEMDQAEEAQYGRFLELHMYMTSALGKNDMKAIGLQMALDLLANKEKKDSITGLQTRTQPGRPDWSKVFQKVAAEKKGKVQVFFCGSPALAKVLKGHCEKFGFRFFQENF
Chain of NADPH oxidase 4 (Homo sapiens) (Q9NPH5 whole entry, looked up): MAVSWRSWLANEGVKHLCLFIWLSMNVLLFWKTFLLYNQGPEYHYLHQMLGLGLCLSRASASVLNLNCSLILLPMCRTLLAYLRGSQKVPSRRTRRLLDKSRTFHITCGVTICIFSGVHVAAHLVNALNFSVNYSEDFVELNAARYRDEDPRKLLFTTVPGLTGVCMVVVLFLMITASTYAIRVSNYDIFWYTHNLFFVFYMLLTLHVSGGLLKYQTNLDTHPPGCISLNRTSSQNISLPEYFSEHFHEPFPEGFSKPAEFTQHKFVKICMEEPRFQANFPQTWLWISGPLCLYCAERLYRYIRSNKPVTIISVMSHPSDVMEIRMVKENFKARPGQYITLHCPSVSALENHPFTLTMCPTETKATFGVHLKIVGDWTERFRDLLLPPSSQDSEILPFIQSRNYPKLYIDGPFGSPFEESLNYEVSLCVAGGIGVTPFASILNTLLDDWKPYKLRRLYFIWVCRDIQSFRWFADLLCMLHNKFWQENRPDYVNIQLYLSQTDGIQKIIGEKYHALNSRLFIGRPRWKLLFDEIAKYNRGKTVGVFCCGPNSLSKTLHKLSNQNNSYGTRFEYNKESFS
Chain of NADPH oxidase 2 (Homo sapiens) (P04839 whole entry, looked up): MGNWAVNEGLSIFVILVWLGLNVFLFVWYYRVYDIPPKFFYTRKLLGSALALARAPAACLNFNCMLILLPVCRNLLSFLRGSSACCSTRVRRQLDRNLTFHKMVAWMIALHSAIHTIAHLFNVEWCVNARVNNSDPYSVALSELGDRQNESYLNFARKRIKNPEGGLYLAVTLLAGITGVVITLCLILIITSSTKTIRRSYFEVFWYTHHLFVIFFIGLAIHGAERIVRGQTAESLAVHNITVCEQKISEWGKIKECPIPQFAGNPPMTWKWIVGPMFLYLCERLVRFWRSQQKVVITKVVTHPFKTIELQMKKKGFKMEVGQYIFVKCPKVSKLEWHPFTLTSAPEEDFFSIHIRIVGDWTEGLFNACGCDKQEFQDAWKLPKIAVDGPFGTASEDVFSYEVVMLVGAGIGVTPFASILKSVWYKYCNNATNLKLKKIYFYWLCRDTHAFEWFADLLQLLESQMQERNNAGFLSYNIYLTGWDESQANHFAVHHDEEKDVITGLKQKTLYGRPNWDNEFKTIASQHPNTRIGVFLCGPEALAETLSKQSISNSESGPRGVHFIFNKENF

Structure (SMILES)	z-score [1]	composite z-score [2]	z-score [3]	z-score [4]	z-score [5]	z-score [6]	z-score [7]	z-score [8]	z-score [9]	z-score [10]	z-score [11]	z-score [12]	z-score [13]	z-score [14]	z-score [15]	z-score [16]	z-score [17]	z-score [18]	z-score [19]	z-score [20]
C[C@]12C(=O)N(CCCCCO)[C@@H]3C(=O)N(c4ccc(Cl)cc4)CC=CC31O[C@@H]1/C=C\CCCOC(=O)C12 (stereo not given in full)	-1.14 (inactive)	-0.0054	-0.198 (inactive)	-0.307 (inactive)	-1.04 (inactive)	-0.183 (inactive)	-0.58	0.754 (inactive)	0.055 (inactive)	1.45	-0.237	0.282	0.209	0.355	-0.376	-0.259	-0.175 (inactive)	0.109	-0.0571	-0.663 (inactive)
OCCCC1=CC(c2cccs2)N(Cc2cccc(OC(F)(F)F)c2)CC1 (stereo not given)	-1.07 (inactive)	-0.0109	7.72 (inactive)	1.33 (inactive)	-0.499 (inactive)	1.07 (inactive)	-0.105	-0.257 (inactive)	-1.27 (inactive)	-1.11	-0.686	-0.777	-1.13	-3.3	-3.79	-1.24	-1.13 (inactive)	-0.733	0.478	0.397 (inactive)
COCCOC(=O)N1C(=O)[C@@]2(c3cc(C#CCNC(N)=O)ccc31)[C@H](C(N)=O)[C@H]1C(=O)O[C@H](c3ccccc3)[C@H](c3ccccc3)N1[C@@H]2c1ccc(OCCO)cc1	-0.618 (inactive)	-0.41	6.81 (inactive)	1.02 (inactive)	-0.0934 (inactive)	0.237 (inactive)	-0.575	1.8 (inactive)	1.04 (inactive)	0.0625	-0.304	-0.867	-0.392	-0.905	0.66	-2.81	0.441 (inactive)	-0.634	-0.602	0.452 (inactive)
CCCC=C(CCC)[C@@H](NS(=O)(=O)CC)c1ccccc1	-1.84 (inactive)	0.443	0.19 (inactive)	-0.0273 (inactive)	-1.28 (inactive)	0.716 (inactive)	-0.259	-1.32 (inactive)	-2.4 (inactive)	2.02	-2.33	-0.924	-1.71	-2.83	-3.64	-2.68	-0.517 (inactive)	-0.889	-0.177	0.677 (inactive)
O=C1OCC=C[C@H]2OC34C=CCN(CCN5CCOCC5)C(=O)[C@H]3N(CCCCCO)C(=O)[C@@H]4[C@@H]12 (stereo not given in full)	-0.457 (inactive)	-0.045	1.69 (inactive)	0.526 (inactive)	1.5 (inactive)	0.0882 (inactive)	2.31	0.922 (inactive)	0.379 (inactive)	2.1	0.348	0.277	-0.36	0.148	0.182	-0.539	0.379 (inactive)	0.205	0.802	-0.536 (inactive)
[N-]=[N+]=NCc1ccccc1C[C@]1(C(=O)NCCN2CCOCC2)N=C(c2ccc(OCCCO)cc2)O[C@H]1c1ccccc1	0.158 (inactive)	0.428	12.7 (active)	1.83 (inactive)	1.14 (inactive)	1.11 (inactive)	0.378	-1.77 (inactive)	-0.0953 (inactive)	-1.19	0.112	0.117	-0.493	-0.338	-1.06	0.871	0.469 (inactive)	-0.636	-0.54	1.29 (inactive)
C=CCOC(=O)[C@@H]1[C@H]2C(=O)O[C@H](c3ccccc3)[C@H](c3ccccc3)N2[C@H](c2ccc(OCCOC(=O)[C@@H]3C[C@@H]4C(=O)N[C@@H](CCCCNC(C)=O)C(=O)N4[C@@H]3c3ccc(O)cc3)cc2)[C@@]12C(=O)Nc1ccc(I)cc12	0.158 (inactive)	0.998	0.978 (inactive)	1.08 (inactive)	1.45 (inactive)	0.718 (inactive)	-0.581	1.42 (inactive)	1.35 (inactive)	0.716	0.32	-0.571	-0.179	-0.154	0.165	-0.396	1.21 (inactive)	-0.482	-1.14	0.873 (inactive)
CCC[C@@H]1C[C@@]1(CCC)[C@@H](NC(=O)c1ccco1)c1ccc(Cl)cc1	-1.37 (inactive)	-0.0035	1.85 (inactive)	0.238 (inactive)	0.425 (inactive)	0.469 (inactive)	-0.0915	-1.46 (inactive)	-3.83 (inactive)	-0.796	-1.03	-0.741	-1.06	-1.6	-4.31	-1.62	-0.00207 (inactive)	-0.736	-2.07	-1.91 (inactive)
CC(C)C[C@@H]1NC(=O)[C@@]23C(=O)N[C@@H](Cc4ccccc4)C2[C@H](C)[C@@]2(C)O[C@H]2C3/C=C/C/C=C\CNC(=O)[C@@H]2CCCN2C1=O (stereo not given in full)	-0.797 (inactive)	-0.234	0.918 (inactive)	0.182 (inactive)	-0.551 (inactive)	0.01 (inactive)	0.226	0.593 (inactive)	1.14 (inactive)	0.579	-0.486	0.0971	-0.809	-0.641	0.219	-0.00843	0.568 (inactive)	0.548	-0.491	-0.023 (inactive)
C[C@H]1ON(c2ccccc2)[C@@H](c2ccccc2)[C@@H]1C(=O)N1C(=O)OC[C@@H]1c1ccccc1	0.319 (inactive)	-0.0141	1.66 (inactive)	0.895 (inactive)	-0.372 (inactive)	0.28 (inactive)	0.238	0.198 (inactive)	-0.28 (inactive)	-0.654	-0.279	0.261	-0.941	0.608	-0.144	-1.24	0.46 (inactive)	0.488	-0.127	0.535 (inactive)
O=C(CS)NCCCCCNC(=O)[C@@H]1C[C@@H]2C(=O)N3CCC[C@H]3C(=O)N2[C@@H]1c1ccc(O)cc1	-0.391 (inactive)	0.109	2.25 (inactive)	0.508 (inactive)	-2.66 (inactive)	0.251 (inactive)	-0.244	0.927 (inactive)	0.313 (inactive)	-0.651	0.644	-0.239	0.413	-0.96	0.125	-0.264	-0.155 (inactive)	-0.282	0.684	-0.284 (inactive)
CC(C)[Si](C#C[Si](C(C)C)(C(C)C)C(C)C)(O[C@H](C)c1cn(Cc2cccc(Cl)c2)nn1)C(C)C	2.58 (inactive)	-0.195	1.23 (inactive)	0.881 (inactive)	-0.125 (inactive)	0.702 (inactive)	0.712	0.501 (inactive)	0.312 (inactive)	-0.162	1.85	-0.667	1.12	0.673	0.133	1.37	0.159 (inactive)	-0.0288	0.238	1.15 (inactive)
NC(=O)NCC#Cc1ccc2c(c1)[C@]1(C(=O)N2)[C@H](c2ccc(OCCO)cc2)N2[C@H](c3ccccc3)[C@H](c3ccccc3)OC(=O)[C@H]2[C@@H]1C(=O)N1CCN(c2ncccn2)CC1	0.811 (inactive)	0.538	3.03 (inactive)	1.1 (inactive)	0.454 (inactive)	0.516 (inactive)	0.0981	1.75 (inactive)	1.48 (inactive)	0.41	0.947	0.212	0.674	-0.167	0.62	-1.45	0.721 (inactive)	-0.726	-0.669	1.1 (inactive)
C=CCOC(=O)[C@@H]1[C@H]2C(=O)O[C@H](c3ccccc3)[C@H](c3ccccc3)N2[C@H](c2ccc(OCCOC(=O)[C@@H]3C[C@@H]4C(=O)N5CCC[C@H]5C(=O)N4[C@@H]3c3cccc(OCCO)c3)cc2)[C@@]12C(=O)Nc1ccc(I)cc12	0.745 (inactive)	-0.462	3.47 (inactive)	1.87 (inactive)	3.63 (inactive)	0.938 (inactive)	0.198	1.82 (inactive)	1.64 (inactive)	1.73	-0.283	0.584	-1.27	-0.16	0.583	-0.853	0.272 (inactive)	-0.661	-0.984	0.592 (inactive)
COC(=O)C(CC#Cc1ccc2c(c1)[C@]1(C(=O)N2)[C@H](C(=O)N2CCc3cc(OC)c(OC)cc3C2)[C@H]2C(=O)O[C@H](c3ccccc3)[C@H](c3ccccc3)N2[C@@H]1c1ccc(O)cc1)C(=O)OC	1.58 (inactive)	-0.321	6.21 (inactive)	1.93 (inactive)	1.93 (inactive)	0.958 (inactive)	0.125	-0.0647 (inactive)	-1.83 (inactive)	0.121	-0.703	1.08	0.613	-0.993	-3.27	-1.81	0.604 (inactive)	-0.606	0.567	-0.216 (inactive)
CC[C@@H]1[C@@H]2C3C(=O)N(CC)C(=O)C3CC(=O)[C@@H]2[C@H](c2ccc(C)cc2)N1S(=O)(=O)c1ccc(C)cc1 (stereo not given in full)	1.29 (inactive)	-0.149	1.39 (inactive)	0.0985 (inactive)	-0.511 (inactive)	-1.35 (inactive)	1.04	1.04 (inactive)	0.451 (inactive)	2.06	0.63	0.552	0.769	-0.639	-1.6	0.601	0.0417 (inactive)	-0.227	-1.59	-0.195 (inactive)

— PubChem BioAssay
